Our source for the growth values is PubChem BioAssay (NCI).

The panel holds about 83,000 compounds, 20% with a hit somewhere; the sample as a whole holds those more often.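 Treatment: one concentration, 48 hours, 96-well format. Scoring: percent growth, with anything below 10 considered active.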 Values without a mark were called inactive. Activity calls are given as the source filed them.

In the assay the test system is OVCAR-4 ovarian. The assay can be described thus: NCI-60 one-dose screen, 48 h (100 = growth as untreated, 0 = no growth, -100 = all killed). The conditions noted are these: 10 µM unless noted. How it is done:
Growth inhibition of the OVCAR-4 human tumor cell line is measured as a screen for anti-cancer activity. Cells are grown in 96 well plates and exposed to the test compound for 48 hours. Compounds are tested at a single concentration, which is 10^-5 M for most compounds. The reported endpoint is percent growth (GI% or GIPRCNT), where numbers from 0 - 100% represent growth inhibition, and numbers from -100% - 0 represent cell death. For example, a value of 40 represents 60% growth inhibition. A value of 0 means no net growth occurred over the course of the experiment. A value of -40 indicates 40% of cells at the beginning of the experiment died by the end of the experiment. A value of -100 means all cells are dead at the end of the experiment.
NCI-60 Human Tumor Cell Lines Screen was performed using the standard one-dose NCI protocol, which is described in more detail at https://dtp.cancer.gov/discovery_development/nci-60/default.htm.
Compounds with GIPRCNT values below 10 were considered active. Activity score was based on GIPRCNT using the following formula: […]
Score is 0 for GIPRCNT values of 100 or above, 50 for GIPRCNT values of 0, and 100 for GIPRCNT values of -100.
On to `CC(=O)/C=C/c1cc2cc(Cl)ccc2[nH]c1=O`, for which the growth is 90.5%.

`CCN1C(=O)N(CC)C2C1NN=c1s/c(=C3\C(=O)N(C4CCCC4)c4ccccc43)c(=O)n12` (stereo not given): the growth was 46.1%. As for `Cc1ccc(C2=NN(c3ccc(S(=O)(=O)NC(=O)NCc4ccccc4)cc3)C(c3ccc(N(C)C)cc3)C2)c(C)c1` (stereo not given), the growth is 57.7%. The value for `COc1ccc(Cn2c(SC)nc(=O)n(Cc3ccc(Cl)cc3)c2=O)cc1` was 98%; that for `CC(C)CCN(CCCNc1c2c(nc3ccccc13)CCCC2)CCC(C)C` was 66.3%; that for `COc1ccc(NC(=O)c2cc3ccccc3nc2Nc2cc(OC)c(OC)c(OC)c2)cc1` was 58.1%. Take `CCC(=O)Oc1cc(/C=C/C(=O)O[C@H]2C[C@H]3CN4CCc5c([nH]c6cc(OC)ccc56)[C@@H]4C[C@@H]3[C@@H](C(=O)OC)[C@@H]2OC)ccc1OC`: the growth was 56.9%. For the compound `COc1cc(/C=C2\CCCC3=C2N=C2SC(C)=NN2C3c2cc(OC)c(OC)c(OC)c2)cc(OC)c1OC` (stereo not given), the growth is 54.3%. In the case of `CC(Cc1nnc(SCC(=O)Nc2ccc(I)cc2)n1N)c1ccccc1` (stereo not given) it was 172%; in that of `Nc1nc(Cl)c2c(ncn2Cc2ccc(CCl)cc2)n1`, 96.1%; in that of `COc1ccc(-c2nc3sccn3c2-c2ccnc(NCCNS(=O)(=O)c3ccc(C(F)(F)F)cc3)n2)cc1`, 15.9%.

Turning to `Cc1cc(Nc2nc(-c3ccncc3)nc3ccccc23)n[nH]1`, the growth is 52.4%. With `CC1(C)OC2COC3(C(=O)O)OC(C)(C)OC3C2O1` (stereo not given), the growth was 116%. As for `O=c1[nH]c(CN2CCN(c3ccccc3F)CC2)nc2sc3c(c12)CCC3`, the growth was 112%. `O=S(=O)(NCCNc1cc(-c2cn(-c3ccccc3)nc2-c2ccccc2)ccn1)c1ccc(F)cc1`: the growth was 85.6%.

Take `COc1cc2c(cc1OC)C1(C)N(CC2)C(=O)OC1(C)C` (stereo not given): the growth is 99.5%. For `NC(N)=NC(N)=Nc1ccccc1-c1ccccc1`, the growth is 110%.

As for `COc1cccc(-c2nc3sccn3c2-c2ccnc(NCCNS(=O)(=O)c3ccccc3)n2)c1`, the growth was 57.4%.

For the compound `COc1ccc(/C=C/C(=O)c2cc(OC)c(OC)c(OC)c2)cc1OCc1cn(Cc2ccc(F)cc2)nn1`, the growth was 43.4%. As to `Cc1ccccc1C(=O)c1ccccc1C(=O)O`, the growth is 114%. The value for `Cc1c(C(=O)NCc2ccccc2)[n+](=O)c2cc(F)ccc2n1[O-]` was 98%. As to `COc1ccc(/C=C(\C#N)c2ccc([N+](=O)[O-])cc2)c2ccccc12`, the growth is 2.84% (active). Regarding `Cc1cc(Nc2nc(C(=O)Nc3ccccc3)nc3ccccc23)n[nH]1`, the growth was 44.6%. `Cc1c(C2=NNC(c3ccc4c(c3)OCO4)C2)[n+]([O-])c2ccccc2[n+]1[O-]` (stereo not given): the growth is 76.3%. As for `O=C(CN1CCN(c2cc3c(cc2F)c(=O)c(C(=O)O)cn3C2CC2)CC1)Nc1ccc(C(=O)/C=C/c2ccc(Cl)cc2)cc1`, the growth is 95.4%.

As to `C=C1C(=O)O[C@H]2[C@H]1CC/C(COC(=O)NCCc1cccc(OC)c1)=C\CC[C@@]1(C)O[C@@H]21`, the growth was 39.9%.

Take `COc1cc(C(=O)OCCCCCCCCCCC[P+](c2ccccc2)(c2ccccc2)c2ccccc2)ccc1O`: the growth is -11.2% (active). The value for `COc1cc(OC)cc(-c2n[nH]nc2-c2ccc3c(c2)OCO3)c1` was 52.5%; that for `CCn1cc(C(=O)O)c(=O)c2cc(F)c(N3CCN(S(=O)(=O)c4c(C)cc(C)cc4C)CC3)cc21` was 91.4%. Take `c1cc(-c2ccc3c(c2)OCO3)n2nccc2n1`: the growth was 98.1%. On to `CC1CCN(C(=O)CSc2nc3sc4c(c3c(=O)[nH]2)CCCC4)CC1`, for which the growth was 108%. In the case of `CCN1C(=O)N(CC)C2C1NN=c1s/c(=C\c3cccc(F)c3)c(=O)n12` (stereo not given) it was 44.1%; in that of `O=C(O)Cc1ccc2c(c1)Cc1cccnc1O2`, 101%. Consider `CCc1cccc(C)c1NC(=O)c1sc2nc3c(cc2c1N)C(=O)CCC3`, for which the growth is 76.3%. `CCOC(=O)c1cc(/C(=N\O)c2cc(OC)c(OC)c(OC)c2)n2c(C)cccc12`: the growth was 54.1%. As to `C#CCC1(c2ccc(F)c(F)c2)NS(=O)(=O)c2ccccc21` (stereo not given), the growth is 105%. With `COc1cc(C2C=C(C)N=C3SC(C)=NN32)cc(OC)c1OC` (stereo not given), the growth was 104%.

As for `Cc1ccc2c(c1)C(C)Cc1c(ncnc1-n1cnc3ccccc31)N2C` (stereo not given), the growth is 30%. In the case of `O=C1c2ccccc2C(=O)c2c(N=Nc3sc(=O)[nH]c3S)cccc21` it was 95.3%; in that of `COc1cccc(/C=C2\SC(N3CCN(c4ccccn4)CC3)=NC2=O)c1`, 110%.
